Values joined by “and” are separate entries in the source; they are usually repeats but may differ in a detail not shown here. Equal entries are not always repeated. Hit rate of the full screen: of about 5,500 compounds, about 2,000 (36%) were called active. Another 18% or so got no clear call; they are omitted. Rule as the data show it: active = normalized growth mostly below about 0.91 (no sharp cut-off); inconclusive = no clear call, values can overlap the other calls; inactive = mostly above about 0.92. The list shows a part of the results.
Experiment: chemical genetic growth profiling, strain panel (AID 1159580);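 also: tested at 20 µM; growth read once vehicle control cultures reached saturation at 30 °C; 1 = growth at the plate median or of vehicle wells; lower values mean less growth of the strain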
Conditions: S. cerevisiae deletion strains, growth OD

Measured: normalized growth

C[C@@H]1O[C@@H](O[C@H]2CC[C@]3(C=O)C4CC[C@]5(C)[C@@H](C6=CC(=O)OC6)CC[C@]5(O)C4CC[C@]3(O)C2)[C@H](O)[C@H](O)[C@H]1O (stereo not given in full)
inactive: locus YAL021C, strain ccr4, active compounds read low 1.02 | locus YAL026C, strain drs2, active compounds read low 0.997 | locus YAL030W, strain snc1, active compounds read low 0.998 | locus YBL061C, strain skt5, active compounds read low 0.991 | locus YBR009C, strain hhf1, active compounds read low 0.979 | locus YBR021W, strain FUR4, active compounds read low 1.05 | locus YBR023C, strain chs3, active compounds read low 0.999 | locus YBR171W, strain sec66, active compounds read low 0.992 | locus YBR229C, strain ROT2, active compounds read low 0.962 | locus YBR231C, strain swc5, active compounds read low 0.987 | locus YBR279W, strain paf1, active compounds read low 1 | locus YCL011C, strain gbp2, active compounds read low 0.999 | locus YCL016C, strain dcc1, active compounds read low 0.996 | locus YCL029C, strain bik1, active compounds read low 0.985 | locus YCL061C, strain MRC1, active compounds read low 1 | locus YCL069W, strain vba3, active compounds read low 1.01 | locus YCR088W, strain abp1, active compounds read low 0.997 | locus YDL005C, strain med2, active compounds read low 0.999 | locus YDL035C, strain GPR1, active compounds read low 0.999 | locus YDL040C, strain nat1, active compounds read low 0.978 | locus YDL074C, strain BRE1, active compounds read low 1.05 | locus YDL101C, strain DUN1, active compounds read low 0.976 | locus YDL134C, strain PPH21, active compounds read low 0.989 | locus YDL185W, strain tfp1, active compounds read low 0.987 | locus YDL192W, strain arf1, active compounds read low 0.99 | locus YDR001C, strain nth1, active compounds read low 1 | locus YDR069C, strain doa4, active compounds read low 0.984 | locus YDR101C, strain arx1, active compounds read low 1.02 | locus YDR137W, strain rgp1, active compounds read low 1.01 | locus YDR150W, strain NUM1, active compounds read low 0.995 | locus YDR159W, strain sac3, active compounds read low 0.95 | locus YDR162C, strain NBP2, active compounds read low 0.934 | locus YDR195W, strain ref2 0.927 | locus YDR297W, strain sur2, active compounds read low 0.996 | locus YDR318W, strain mcm21, active compounds read low 0.979 | locus YDR334W, strain swr1, active compounds read low 0.998 | locus YDR335W, strain msn5, active compounds read low 1 | locus YDR388W, active compounds read low 0.999 | locus YDR392W, strain spt3, active compounds read low 0.88 | locus YDR502C, strain sam2, active compounds read low 0.982 | locus YEL003W, strain gim4, active compounds read low 0.999 | locus YEL037C, strain rad23, active compounds read low 1.01 | locus YEL061C, strain CIN8 (second series), active compounds read low 1 | locus YEL061C, strain CIN8, active compounds read low 0.996 | locus YER015W, strain faa2, active compounds read low 0.992 | locus YER016W, strain bim1, active compounds read low 0.99 | locus YER110C, active compounds read low 0.985 | locus YER111C, strain swi4, active compounds read low 0.988 | locus YER155C, strain BEM2 (second series), active compounds read low 0.978 | locus YER155C, strain BEM2, active compounds read low 1.01 | locus YER167W, strain BCK2, active compounds read low 0.999 | locus YFR010W, strain ubp6, active compounds read low 0.999 | locus YGL078C, strain dbp3, active compounds read low 0.989 | locus YGL086W, strain mad1, active compounds read low 1.04 | locus YGL167C, strain pmr1, active compounds read low 0.982 | locus YGL173C, strain kem1, active compounds read low 0.99 | locus YGL227W, strain vid30, active compounds read low 0.99 | locus YGL240W, strain doc1, active compounds read low 0.969 | locus YGL248W, strain PDE1, active compounds read low 0.976 | locus YGL253W, strain hxk2, active compounds read low 0.992 | locus YGR078C, strain PAC10, active compounds read low 0.974 | locus YGR135W, strain pre9, active compounds read low 0.966 | locus YGR229C, strain SMI1, active compounds read low 0.987 | locus YGR252W, strain gcn5, active compounds read low 0.953 | locus YHR013C, strain ard1, active compounds read low 0.954 | locus YHR027C, strain rpn1, active compounds read low 0.996 | locus YHR030C, strain SLT2, active compounds read low 1.01 and 0.997 | locus YHR079C, strain IRE1 (second series), active compounds read low 1.01 | locus YHR079C, strain IRE1, active compounds read low 0.992 | locus YHR094C, strain hxt1, active compounds read low 0.986 | locus YHR129C, strain ARP1, active compounds read low 1 | locus YHR142W, strain chs7, active compounds read low 1.03 | locus YHR200W, strain rpn10, active compounds read low 1 | locus YIL066C, strain RNR3, active compounds read low 0.984 | locus YIL073C, strain SPO22, active compounds read low 1.02 | locus YIL125W, strain kgd1, active compounds read low 0.988 | locus YIR030C, strain dcg1, active compounds read low 0.995 | locus YJL092W, strain hpr5, active compounds read low 1 | locus YJL095W, strain BCK1 (second series), active compounds read low 0.998 | locus YJL095W, strain BCK1, active compounds read low 0.965 and 0.985 | locus YJL115W, strain asf1, active compounds read low 0.999 | locus YJL129C, strain trk1, active compounds read low 1.01 | locus YJL134W, strain LCB3, active compounds read low 0.994 | locus YJL154C, strain vps35, active compounds read low 1.01 | locus YJL164C, strain tpk1, active compounds read low 1.01 | locus YJL166W, strain qcr8, active compounds read low 0.99 | locus YJL168C, strain set2, active compounds read low 0.99 | locus YJL187C, strain SWE1 (second series), active compounds read low 0.97 | locus YJL187C, strain SWE1, active compounds read low 1 | locus YJR043C, strain POL32, active compounds read low 0.99
